Assay results as given in the supplement of paper PMC10849652.
Of roughly 7,900 targets only a part is listed; those with a hit were picked by preference. About 0.6% of all pairs of compound and target were hits. A number with no mark means an inactive call.

What was measured:
Assay in all cases: log2 fold change, soluble protein after heating vs DMSO (PISA); higher = thermal stabilisation; K562 cells, 10 uM, 30 min; active = over 0.2 and 3.5 SD of the protein, either way, in both replicates (recomputed)
[1] = compound: CS(=O)(=O)c1ccc(-c2cnc(N)c(C(=O)Nc3ccccc3)n2)cc1
Outline: (§1)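 K562 cells at 2×10^6 cells/mL were given 10 μM compound for 30 min. Aliquots then went through 3 min of heating across 48°C-58°C, were pooled, and were extracted in PBS with 0.5% NP-40 at 4°C, and the supernatant after 21,000xg for 90 min was quantified by TMTpro 16plex LC-MS/MS with channel sums equalised. Thermal stability relative to control samples, from duplicates, is given as log2 fold change.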

crizotinib = compound: C[C@@H](Oc1cc(-c2cnn(C3CCNCC3)c2)cnc1N)c1c(Cl)ccc(F)c1Cl [crizotinib]
Outline: as §1

[2] = compound: C[C@@H]1COCCN1C2=NC(=NC(=C2)C3(CC3)S(=O)(=O)C)C4=C5C=CNC5=CC=C4
Outline: as §1

[3] = compound: C[C@H](C1=CC=C(C=C1)C(=O)NC2=C3C=CNC3=NC=C2)N
Outline: as §1

duvelisib = compound: C[C@H](Nc1ncnc2nc[nH]c12)c1cc2cccc(Cl)c2c(=O)n1-c1ccccc1 [duvelisib]
Outline: as §1

gandotinib = compound: Cc1cc(Nc2cc(CN3CCOCC3)c3nc(C)c(Cc4ccc(Cl)cc4F)n3n2)n[nH]1 [gandotinib]
Outline: as §1

[4] = compound: Cc1cc(SCc2sc(-c3ccc(C(F)(F)F)cc3)nc2C)ccc1OCC(=O)O
Outline: as §1

doramapimod = compound: Cc1ccc(-n2nc(C(C)(C)C)cc2NC(=O)Nc2ccc(OCCN3CCOCC3)c3ccccc23)cc1 [doramapimod]
Outline: as §1

ispinesib = compound: Cc1ccc(C(=O)N(CCCN)[C@@H](c2nc3cc(Cl)ccc3c(=O)n2Cc2ccccc2)C(C)C)cc1 [ispinesib]
Outline: as §1

bafetinib = compound: Cc1ccc(NC(=O)c2ccc(CN3CC[C@H](N(C)C)C3)c(C(F)(F)F)c2)cc1Nc1nccc(-c2cncnc2)n1 [bafetinib]
Outline: as §1

[5] = compound: Cc1cccc(CC(=O)N2CCc3c2ccc(-c2cn(C)c4ncnc(N)c24)c3F)n1
Outline: as §1

dasatinib = compound: Cc1nc(Nc2ncc(C(=O)Nc3c(C)cccc3Cl)s2)cc(N2CCN(CCO)CC2)n1 [dasatinib]
Outline: as §1

[6] = compound: Cn1cc(-c2ccc3c(c2)CCN3C(=O)Cc2cccc(C(F)(F)F)c2)c2c(N)ncnc21
Outline: as §1

[7] = compound: Cn1cc(-c2ccc3nnc(C(F)(F)c4ccc5ncccc5c4)n3n2)cn1
Outline: as §1

mubritinib = compound: FC(F)(F)c1ccc(/C=C/c2nc(COc3ccc(CCCCn4ccnn4)cc3)co2)cc1 [mubritinib]
Outline: as §1

tozasertib = compound: Cc1cc(Nc2cc(N3CCN(C)CC3)nc(Sc3ccc(NC(=O)C4CC4)cc3)n2)n[nH]1 [tozasertib]
Outline: as §1

nilotinib = compound: Cc1cn(-c2cc(NC(=O)c3ccc(C)c(Nc4nccc(-c5cccnc5)n4)c3)cc(C(F)(F)F)c2)cn1 [nilotinib]
Outline: as §1

[8] = compound: Cc1nc(Nc2n[nH]c3c2CN(C(=O)N[C@H](CN(C)C)c2ccccc2)C3(C)C)c2sccc2n1
Outline: as §1

[9] = compound: Cc1ncc(-c2ccnc(Nc3ccc(S(C)(=O)=O)cc3)n2)n1C(C)C
Outline: as §1

tipifarnib = compound: Cn1cncc1[C@@](N)(c1ccc(Cl)cc1)c1ccc2c(c1)c(-c1cccc(Cl)c1)cc(=O)n2C [tipifarnib]
Outline: as §1

Sequence of UniProt O75503 (O75503 whole entry, looked up): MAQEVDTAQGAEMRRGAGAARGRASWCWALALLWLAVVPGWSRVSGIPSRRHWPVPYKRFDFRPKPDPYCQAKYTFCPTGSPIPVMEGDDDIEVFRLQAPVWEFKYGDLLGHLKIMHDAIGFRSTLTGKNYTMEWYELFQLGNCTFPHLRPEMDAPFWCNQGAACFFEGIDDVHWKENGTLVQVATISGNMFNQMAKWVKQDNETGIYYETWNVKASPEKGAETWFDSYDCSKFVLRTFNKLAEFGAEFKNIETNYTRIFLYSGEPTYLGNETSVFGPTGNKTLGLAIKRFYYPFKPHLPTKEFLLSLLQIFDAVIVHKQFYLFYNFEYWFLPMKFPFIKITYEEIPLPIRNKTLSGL
Sequence of UniProt P46527 (P46527 whole entry, looked up): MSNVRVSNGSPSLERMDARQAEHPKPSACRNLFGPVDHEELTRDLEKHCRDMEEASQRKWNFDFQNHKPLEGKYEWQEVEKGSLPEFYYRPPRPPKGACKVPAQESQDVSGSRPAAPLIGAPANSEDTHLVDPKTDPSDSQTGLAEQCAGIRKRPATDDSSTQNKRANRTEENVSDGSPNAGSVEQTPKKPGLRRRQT
Sequence of UniProt P51636 (P51636 whole entry, looked up): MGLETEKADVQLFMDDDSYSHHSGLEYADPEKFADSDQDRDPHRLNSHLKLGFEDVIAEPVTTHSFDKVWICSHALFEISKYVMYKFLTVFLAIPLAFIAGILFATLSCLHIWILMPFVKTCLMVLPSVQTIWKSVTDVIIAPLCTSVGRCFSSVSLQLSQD
Sequence of UniProt P24863 (P24863 whole entry, looked up): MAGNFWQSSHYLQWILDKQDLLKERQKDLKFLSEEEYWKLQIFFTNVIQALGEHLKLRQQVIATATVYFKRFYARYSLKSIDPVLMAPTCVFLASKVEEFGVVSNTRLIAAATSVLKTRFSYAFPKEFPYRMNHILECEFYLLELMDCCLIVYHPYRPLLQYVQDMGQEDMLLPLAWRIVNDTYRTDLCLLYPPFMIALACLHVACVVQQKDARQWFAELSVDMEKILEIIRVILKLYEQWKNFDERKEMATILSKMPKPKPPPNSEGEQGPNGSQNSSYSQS
Sequence of UniProt Q9UBY8 (Q9UBY8 whole entry, looked up): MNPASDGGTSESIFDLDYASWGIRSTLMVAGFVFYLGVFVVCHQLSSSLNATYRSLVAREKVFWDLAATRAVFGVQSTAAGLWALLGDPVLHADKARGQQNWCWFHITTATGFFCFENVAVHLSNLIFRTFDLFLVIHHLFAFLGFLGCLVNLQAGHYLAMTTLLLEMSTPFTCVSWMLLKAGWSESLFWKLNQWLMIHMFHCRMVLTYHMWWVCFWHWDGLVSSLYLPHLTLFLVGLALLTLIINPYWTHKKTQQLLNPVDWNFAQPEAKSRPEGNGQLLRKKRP
Sequence of UniProt Q9UIB8 (Q9UIB8 whole entry, looked up): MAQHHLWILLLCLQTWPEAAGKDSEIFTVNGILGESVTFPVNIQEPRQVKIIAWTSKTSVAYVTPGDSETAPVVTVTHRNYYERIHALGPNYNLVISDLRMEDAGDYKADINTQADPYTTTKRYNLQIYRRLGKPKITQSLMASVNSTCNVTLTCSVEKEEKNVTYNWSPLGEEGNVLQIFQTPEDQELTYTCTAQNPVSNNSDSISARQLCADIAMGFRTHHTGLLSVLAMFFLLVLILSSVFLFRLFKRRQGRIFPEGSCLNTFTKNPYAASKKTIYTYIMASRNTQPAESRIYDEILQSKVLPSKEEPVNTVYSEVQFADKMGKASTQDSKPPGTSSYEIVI
Sequence of UniProt Q5T655 (Q5T655 whole entry, looked up): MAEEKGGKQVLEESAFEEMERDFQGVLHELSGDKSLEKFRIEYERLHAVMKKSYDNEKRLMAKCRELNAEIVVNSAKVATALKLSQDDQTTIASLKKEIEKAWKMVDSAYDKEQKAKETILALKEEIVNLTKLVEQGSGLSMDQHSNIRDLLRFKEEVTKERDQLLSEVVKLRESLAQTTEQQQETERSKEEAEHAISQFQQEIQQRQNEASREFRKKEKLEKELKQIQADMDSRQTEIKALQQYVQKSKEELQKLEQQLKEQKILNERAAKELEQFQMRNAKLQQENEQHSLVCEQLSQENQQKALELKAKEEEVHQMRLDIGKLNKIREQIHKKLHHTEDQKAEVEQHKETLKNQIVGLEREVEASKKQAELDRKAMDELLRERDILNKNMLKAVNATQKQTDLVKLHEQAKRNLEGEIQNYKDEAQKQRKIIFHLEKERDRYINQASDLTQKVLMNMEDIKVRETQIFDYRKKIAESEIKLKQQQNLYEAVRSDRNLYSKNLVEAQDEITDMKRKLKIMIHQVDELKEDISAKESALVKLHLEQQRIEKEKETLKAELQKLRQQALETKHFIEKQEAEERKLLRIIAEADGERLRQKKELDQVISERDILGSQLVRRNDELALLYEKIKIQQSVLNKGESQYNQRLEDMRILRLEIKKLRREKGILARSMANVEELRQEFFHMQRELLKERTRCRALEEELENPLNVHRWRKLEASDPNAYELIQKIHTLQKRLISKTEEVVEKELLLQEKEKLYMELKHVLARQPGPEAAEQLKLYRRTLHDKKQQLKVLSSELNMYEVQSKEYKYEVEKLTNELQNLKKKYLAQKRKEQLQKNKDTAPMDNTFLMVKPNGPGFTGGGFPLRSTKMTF
Sequence of UniProt Q14677 (Q14677 whole entry, looked up): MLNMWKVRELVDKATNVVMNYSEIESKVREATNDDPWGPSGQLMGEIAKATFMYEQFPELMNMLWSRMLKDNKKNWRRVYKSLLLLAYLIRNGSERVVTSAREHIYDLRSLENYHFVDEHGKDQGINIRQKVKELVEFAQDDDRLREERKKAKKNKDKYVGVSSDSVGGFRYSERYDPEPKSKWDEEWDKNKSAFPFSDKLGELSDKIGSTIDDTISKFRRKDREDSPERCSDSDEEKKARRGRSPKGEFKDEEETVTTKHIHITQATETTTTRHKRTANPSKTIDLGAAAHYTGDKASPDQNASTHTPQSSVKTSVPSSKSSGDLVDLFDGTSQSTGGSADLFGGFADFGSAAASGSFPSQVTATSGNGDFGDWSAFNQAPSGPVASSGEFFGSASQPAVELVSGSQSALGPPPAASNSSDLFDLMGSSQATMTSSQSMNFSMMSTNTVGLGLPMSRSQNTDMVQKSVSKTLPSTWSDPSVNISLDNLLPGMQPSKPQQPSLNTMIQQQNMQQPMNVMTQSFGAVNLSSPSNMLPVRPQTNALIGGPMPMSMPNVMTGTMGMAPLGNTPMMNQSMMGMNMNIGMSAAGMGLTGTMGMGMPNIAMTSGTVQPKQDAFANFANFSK
Sequence of UniProt P24311 (P24311 whole entry, looked up): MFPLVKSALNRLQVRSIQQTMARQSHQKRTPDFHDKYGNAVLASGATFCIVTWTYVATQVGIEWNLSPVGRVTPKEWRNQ
Sequence of UniProt Q8WUD6 (Q8WUD6 whole entry, looked up): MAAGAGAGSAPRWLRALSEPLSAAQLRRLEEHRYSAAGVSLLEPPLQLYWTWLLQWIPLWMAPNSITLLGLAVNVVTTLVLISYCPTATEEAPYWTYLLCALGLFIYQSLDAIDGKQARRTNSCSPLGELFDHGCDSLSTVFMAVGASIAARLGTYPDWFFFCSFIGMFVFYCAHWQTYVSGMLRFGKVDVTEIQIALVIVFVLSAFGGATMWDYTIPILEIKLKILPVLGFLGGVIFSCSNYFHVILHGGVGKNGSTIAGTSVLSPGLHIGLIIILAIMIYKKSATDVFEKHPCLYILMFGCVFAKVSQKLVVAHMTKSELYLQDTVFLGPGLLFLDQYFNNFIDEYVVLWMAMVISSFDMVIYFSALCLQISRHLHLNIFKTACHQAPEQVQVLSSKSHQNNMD

| Target | log2 fold change [1] | log2 fold change (crizotinib) | log2 fold change [2] | log2 fold change [3] | log2 fold change (duvelisib) | log2 fold change (gandotinib) | log2 fold change [4] | log2 fold change (doramapimod) | log2 fold change (ispinesib) | log2 fold change (bafetinib) | log2 fold change [5] | log2 fold change (dasatinib) | log2 fold change [6] | log2 fold change [7] | log2 fold change (mubritinib) | log2 fold change (tozasertib) | log2 fold change (nilotinib) | log2 fold change [8] | log2 fold change [9] | log2 fold change (tipifarnib) |
| --- | --- | --- | --- | --- | --- | --- | --- | --- | --- | --- | --- | --- | --- | --- | --- | --- | --- | --- | --- | --- |
| CCNC (UniProt P24863) | 0.051 | -0.004 | 0.027 | 0.247 | 0.044 | -0.088 | 0.018 | 0.373 (active) | 0.059 | 0.031 | 0.055 | -0.074 | -0.091 | -0.015 | -0.016 |  |  |  |  |  |
| CLINT1 isoform 3 (UniProt Q14677) | -0.019 | 0.02 |  | 0.159 | -0.029 | 0.047 | -0.097 | 0.012 | -0.001 | 0.024 | -0.083 | 0.264 (active) | -0.071 | -0.083 | 0.045 | -0.025 | 0.042 | 0.037 | -0.026 | 0.017 |
| CDKN1B (UniProt P46527) | -0.017 | -0.018 | -0.295 | -0.065 | 0.059 | 0.077 | -0.06 | -0.071 | -0.01 | -0.001 | -0.05 | 0.004 | 0.108 | 0.04 | 0.114 |  | 0.013 | -0.097 | 0.149 | 0.009 |
| CLN5 (UniProt O75503) | 0.136 | -0.733 | 0.06 | 0.046 | 0.093 | -0.077 | 0.073 | 0.044 |  | -0.945 (active) | 0.019 | -0.46 | -0.119 |  | -0.169 | -0.115 | 0.041 | -0.508 | 0.026 | 0.002 |
| CD84 (UniProt Q9UIB8) | 0.049 |  | -0.201 | -0.149 | 0.036 |  | 0.056 |  |  |  |  | 0.169 | -0.117 |  |  | -0.055 |  |  |  |  |
| CAV2 (UniProt P51636) | -0.067 | -0.087 |  |  | 0.075 | 0.043 | 0.035 | 0.13 |  | -1.25 (active) | -0.054 | 0.033 |  |  | 0.066 | -0.115 | 0.221 | -0.082 | 0.008 | 0.136 |
| COX7B (UniProt P24311) | -0.026 | 0.013 | 0.02 | -0.171 | 0.034 | 0.05 | 0.014 | -0.067 |  | 0.109 | 0.037 | 0.074 | -0.011 |  | 0.026 | 0.072 | 0.053 | 0.037 | 0.01 | -0.024 |
| CHPT1 (UniProt Q8WUD6) | 0.064 |  | -0.07 | 0.023 | 0.025 | 0.038 | 0.015 |  | -1.09 (active) |  | 0.197 | -0.074 | 0.011 | -0.027 | 0.387 | -0.016 | -0.596 | -0.029 | -0.017 | -0.192 |
| CLPTM1L (UniProt G5E9Z2) | -0.317 |  | 0.073 | 0.067 |  | -0.382 |  |  |  | 0.156 | 0.176 |  | 0.037 |  | 0.047 | -0.049 | -0.22 | 0.099 | -0.053 |  |
| CFAP58 (UniProt Q5T655) |  |  |  |  |  | -0.011 |  |  | -0.165 |  | 0.009 |  |  | -0.046 | 0.127 |  |  |  |  | -0.108 |
| CLN8 (UniProt Q9UBY8) | -0.006 |  |  | 0.161 | 0.049 | -0.1 | -0.09 |  | -0.15 | -0.209 | -0.662 (active) | 0.032 | 0.258 | 0.266 | -0.08 | -0.05 | 0.051 | -0.11 | -0.083 | 0.003 |
